The campaign covered roughly 580,000 compounds. About 6,100 (1.1%) were called active. Not shown: some 15% with an inconclusive outcome. Shown is part of a subset that was picked to be rich in actives. Unmarked numbers belong to inactive results. Calls follow the shape of the dose curve; as a rule, active = well fitted inhibition curve with a large enough effect; inconclusive = small, poorly fitted or top-dose-only effect, or another doubt; inactive = no such curve, though single readings can be large or run the other way.
% is scaled to controls: 0 for no effect and ±100 for the full control effect; potency is read from the fitted curve at half-maximal effect.

Chain of Polyunsaturated fatty acid lipoxygenase ALOX12 (Homo sapiens) (P18054 whole entry, looked up): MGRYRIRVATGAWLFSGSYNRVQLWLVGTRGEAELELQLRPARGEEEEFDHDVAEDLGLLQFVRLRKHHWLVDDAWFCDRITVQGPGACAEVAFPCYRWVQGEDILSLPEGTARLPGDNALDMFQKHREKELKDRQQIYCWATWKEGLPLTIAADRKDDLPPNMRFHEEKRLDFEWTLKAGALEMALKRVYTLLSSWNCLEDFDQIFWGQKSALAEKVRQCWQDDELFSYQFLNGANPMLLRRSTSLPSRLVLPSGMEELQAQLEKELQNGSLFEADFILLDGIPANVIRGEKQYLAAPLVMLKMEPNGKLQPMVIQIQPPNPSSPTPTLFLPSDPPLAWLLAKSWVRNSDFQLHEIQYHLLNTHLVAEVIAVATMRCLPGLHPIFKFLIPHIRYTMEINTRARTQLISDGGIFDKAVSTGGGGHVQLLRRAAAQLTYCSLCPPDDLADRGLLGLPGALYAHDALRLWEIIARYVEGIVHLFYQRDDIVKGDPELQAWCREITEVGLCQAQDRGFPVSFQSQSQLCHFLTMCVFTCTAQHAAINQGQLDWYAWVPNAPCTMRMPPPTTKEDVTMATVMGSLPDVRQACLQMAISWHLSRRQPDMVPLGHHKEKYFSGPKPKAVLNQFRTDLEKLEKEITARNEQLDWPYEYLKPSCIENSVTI

This experiment addresses Polyunsaturated fatty acid lipoxygenase ALOX12 (Homo sapiens) (UniProt P18054). Put plainly: Primary qHTS assay for inhibitors of human arachidonate 12S-lipoxygenase (ALOX12): Round 2. The following applies: purified 12hLO, xylenol orange hydroperoxide absorbance; series mostly up to 108 µM; activity change, negative = inhibition: at the top concentration. Put shortly: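 Purified human 12hLO at 150 nM in 25 mM Hepes, 0.01% Triton X-100, pH 7.0, preincubated 15 min at room temperature with compound. Reaction started with 40 uM arachidonic acid, 30 min at room temperature. Hydroperoxide measured by Fe-xylenol orange, 573/405 nm absorbance ratio.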
In general terms: Quantitative high-throughput screening tests each substance at several concentrations.
On to `Cc1cnc(C)n1CCN`, for which the “activity change, negative = inhibition” value is 43.7%.

For `COc1cc(CNCCSc2nnnn2C)ccc1OCc1c(F)cccc1Cl`, the “activity change, negative = inhibition” value is 0%.

For the compound `S=c1[nH]nc(CSCc2ccc(Cl)cc2Cl)n1-c1ccccc1`, the Potency was 28.2 µM (active).

Take `Cc1cc(OC(C)C(=O)Nc2sc3c(c2C(N)=O)CCCC3)ccc1Cl` (stereo not drawn): the “activity change, negative = inhibition” value was -6.03%.

`CC(C)=CCc1ccc(O)c(=O)cc1C(C)C`: the Potency is 25.1 µM (active).

On to `O=C(CNCc1cccs1)Nc1cc(S(=O)(=O)N2CCCC2)ccc1Cl`, for which the “activity change, negative = inhibition” value was 2.03%.

Take `Cc1nc2sccn2c(=O)c1S(=O)(=O)NCCc1ccccc1`: the Potency result was “inactive”.

Consider `O=C(NCCCN1CCCC1=O)c1csc(N2CCN(c3ccccc3F)CC2)n1`, for which the “activity change, negative = inhibition” value is -8.23%.

For the compound `CN(CC(=O)Nc1cc(Cl)ccc1F)Cc1ccccc1N1CCCCC1`, the “activity change, negative = inhibition” value is 10.9%.

For the compound `CCCCC(=O)Nc1ccccc1C(C)CC` (stereo not drawn), the “activity change, negative = inhibition” value was 2.54%.

Turning to `CCc1ccc(C(=O)Nc2ccccc2C#N)s1`, the “activity change, negative = inhibition” value is -101%.

As for `CCCCC/C=C/C1=CC(=O)C[C@H](c2ccc(Cl)cc2)C1`, the Potency was 35.5 µM (active).

Take `Cc1ccc(NC(=O)c2n[nH]c(=O)c3ccccc23)c(C)c1`: the “activity change, negative = inhibition” value is -13.1%.

Turning to `CCn1ccnc1CN(C)Cc1cccc(OCC(O)CN(C)C2CCCCC2)c1` (stereo not drawn), the “activity change, negative = inhibition” value is 82.8%.

In the case of `CCc1ccc(NC(=O)Cc2nc(-c3c(N)n(C)c(=O)n(C)c3=O)cs2)cc1`, the “activity change, negative = inhibition” value was -21.8%.

Regarding `C=CCNC(=O)O[C@@H]1CC[C@]2(C)C(CC[C@@H](O)[C@H]2CC(=O)N2CCC[C@H]2CO)[C@]1(C)CO` (stereo partly drawn), the “activity change, negative = inhibition” value was 4.47%.

For `CCCCCCCCCOc1ccc(C(=O)c2ccccc2)cc1`, the “activity change, negative = inhibition” value is 19.7%.

In the case of `COC(=O)CC(NC(=O)c1nn(C)c(=O)c2ccccc12)c1ccc(F)cc1` (stereo not drawn), the “activity change, negative = inhibition” value is -8.65%.

Turning to `CSc1ccc(/C=N/Nc2c(Cl)cc(Cl)cc2Cl)cc1`, the Potency is 4.47 µM (active).

As to `CC(C)c1ccc(/C=C(/C#N)c2nc3ccccc3[nH]2)cc1`, the “activity change, negative = inhibition” value is -19.9%.

`O=C1COc2ccc(Nc3ccccc3F)nc2CN1Cc1ccccc1F`: the “activity change, negative = inhibition” value is -16.2% [at 176 µM].

With `O=C(NC(c1ccc(-c2ccccc2)cc1)c1cnccn1)C1CCN(CCOc2ccc(Cl)cc2Cl)CC1` (stereo not drawn), the Potency was 44.7 µM (active).

Consider `O=C(OCc1nc2ccccc2o1)c1ccc2ccccc2c1`, for which the “activity change, negative = inhibition” value was 9.47%.

As for `CN(C)S(=O)(=O)c1cccc(-c2nn(-c3ccccc3)cc2/C=C2\SC(=S)N(CC(=O)O)C2=O)c1`, the Potency was 39.8 µM (active).

For the compound `O=[N+]([O-])/C=C/c1ccc2c(ccn2Cc2ccccc2)c1`, the “activity change, negative = inhibition” value is -11.5%.

`CSc1ccccc1C(=O)NC(C)c1ccccc1` (stereo not drawn): the “activity change, negative = inhibition” value was -1.43%.

For `Cc1ccc(C2C=C(c3ccc(Cl)cc3)Nc3nc(NC(=O)CCC(=O)O)nn32)cc1` (stereo not drawn), the “activity change, negative = inhibition” value was 39.4%.

In the case of `CNC(=O)c1nn(CC(=O)NC(C)c2ccccc2)c(=O)c2ccccc12` (stereo not drawn), the “activity change, negative = inhibition” value is 3.81%.

`CC(=O)Nc1ccc2c3c(ccc([N+](=O)[O-])c13)CC2`: the “activity change, negative = inhibition” value is -4.52%.

As for `CC(C)C(=O)N1CCC2(CC1)OC(=O)N(Cc1ccccc1F)C2(C)c1ccccc1` (stereo not drawn), the “activity change, negative = inhibition” value was 6.96% [at 176 µM].

As to `CC1(C)[C@H](O[C@H]2O[C@H](C(=O)O)[C@@H](O)[C@H](O)[C@H]2O[C@@H]2O[C@H](C(=O)O)[C@@H](O)[C@H](O)[C@H]2O)CC[C@@]2(C)[C@H]1CC[C@]1(C)[C@H]2C(=O)C=C2[C@H]3C[C@@](C)(C(=O)O)CC[C@]3(C)CC[C@]21C`, the Potency is 8.63 µM (active).

On to `Cc1nn(-c2ccc(C(C)C)cc2)c(C)c1[C@@H]1C=C[C@@H](NC(=O)Nc2ccccc2)C1`, for which the “activity change, negative = inhibition” value is 35% [at 176 µM].

`COc1ccc(C)cc1S(=O)(=O)N1CCN(S(=O)(=O)c2cc(C(=O)O)ccc2C)CC1`: the Potency is 15.8 µM (active).

As for `CC1(C)CC(=O)C(CCS(=O)(=O)OCC(F)(F)C(F)F)(CCS(=O)(=O)OCC(F)(F)C(F)F)C(=O)C1`, the “activity change, negative = inhibition” value is 2.97%.

Consider `O=C(COc1ncnc2ccccc12)Nc1cc(F)ccc1F`, for which the “activity change, negative = inhibition” value is 1.32%.

`Cc1ccc(C(=O)N2CCC(c3n[nH]c(=O)n3Cc3ccc(F)cc3)CC2)cc1`: the “activity change, negative = inhibition” value is 10.3%.

For the compound `Cc1ccc(-c2nc(SCc3ccc(Br)cc3)n3[nH]c(=O)cc3n2)cc1`, the Potency was 31.6 µM (active).

With `Cc1nnc(SCC(=O)Nc2sc3c(c2C#N)CCCC3)n1CC(C)C`, the “activity change, negative = inhibition” value is 3.74%.

For the compound `O=C(Nc1ccc2c(c1)OCCO2)c1nn(-c2ccccc2)c(=O)c2ccccc12`, the “activity change, negative = inhibition” value was 0.0556%.

As for `COc1cc(C(=O)Nc2ccc(C)cc2)nc2ccc(Cl)cc12`, the “activity change, negative = inhibition” value was 0.694%.

On to `Cc1ccc(C2C3=C(CC(C)(C)CC3=O)Nc3nc(SCCC(C)C)[nH]c(=O)c32)s1` (stereo not drawn), for which the “activity change, negative = inhibition” value was 30.9%.

For the compound `O=C(COc1ncnc2c(Cl)cc(Cl)cc12)Nc1cc(F)ccc1F`, the “activity change, negative = inhibition” value was -2.36%.

As to `COc1ccc(OC)c(/C=C/C(=O)Oc2ccccc2Cl)c1`, the “activity change, negative = inhibition” value was 29.8%.

For `Cc1ccc(-c2cn3nc(N4CCCC(C(=O)NCCc5cccs5)C4)sc3n2)cc1` (stereo not drawn), the “activity change, negative = inhibition” value was -18.5%.

As for `CCC(=O)N1c2ccccc2NC2=C(C(=O)CC(C)(C)C2)C1c1cc(OC)ccc1OC` (stereo not drawn), the “activity change, negative = inhibition” value was 9.28%.

As for `O=C(NC(c1ccccc1)c1cc2ccccc2o1)C1CCCC1` (stereo not drawn), the “activity change, negative = inhibition” value is -10.2%.

Consider `Cc1nc2ccccc2c(C)c1CC(=O)N1CCC(C)CC1`, for which the “activity change, negative = inhibition” value is -26%.

As to `Cc1oc(-c2ccc(OC(C)C)cc2)nc1CSc1nc2c(c(=O)[nH]1)CCC2`, the “activity change, negative = inhibition” value is -5.3%.

Take `CCc1ccccc1NC(=O)Nc1c(NC2CCCC2)c2ccccc2oc1=O`: the “activity change, negative = inhibition” value is 3.81%.

In the case of `CCOC(=O)Cn1c(=O)n(-c2ccccc2OC)c2nc(-c3cccc(F)c3)nc(C(N)=O)c21`, the Potency is 11.2 µM (active).

On to `CCOC(=O)c1ccc(NC(=O)c2c(NCc3cccs3)sc3c2CCCC3)cc1`, for which the “activity change, negative = inhibition” value was -28.7%.

For `CCN(C(=O)CCc1c[nH]c2ccccc12)c1ccc(F)cc1`, the “activity change, negative = inhibition” value was -27.9%.

In the case of `CCc1nnc2sc(-c3cccc(NC(=O)Cc4ccccc4)c3)nn12`, the “activity change, negative = inhibition” value was 9.63%.

In the case of `COc1ccc(C(O)(C2CCCCC2)C(CN2CCCC2)c2ccccc2)cc1` (stereo not drawn), the “activity change, negative = inhibition” value is 0%.

Regarding `CCN1C(=O)[C@H]2[C@@H](c3ccccc3)N[C@]3(CCCN(Cc4ccc(C)cc4)C3=O)[C@H]2C1=O`, the Potency is 4.47 µM (active).

As to `COc1ccc(-c2noc(-c3cc4cc(Cl)ccc4oc3=O)n2)cc1OC`, the “activity change, negative = inhibition” value is -21.2%.

Take `Cc1nn2c(c1-c1ccccc1C(C)C)N(C(=O)c1cccc(C#N)c1)CCC2`: the “activity change, negative = inhibition” value was -3.15% [at 176 µM].

As for `CNC(=O)c1ccc(-c2nc(CN3CCN(S(=O)(=O)c4ccc(C)c(C)c4)CC3)c(C)o2)cc1`, the “activity change, negative = inhibition” value was 20.4%.

Take `c1ccc2c(c1)C(=NC1CCCCC1)NC2=NC1CCCCC1`: the Potency was 31.6 µM (active).

Regarding `CC(=O)Nc1cccc(C(=O)N2CCC3(CC2)NC(=O)N(c2cccc(Cl)c2)N3)c1`, the Potency is 1.41 µM (active).

Consider `C=CCNc1nc(C)nc(OC)n1`, for which the “activity change, negative = inhibition” value was -0.148%.

As to `CCOc1ccccc1N1CCN(c2nc(-c3cccnc3)nc3ccccc23)CC1`, the “activity change, negative = inhibition” value is 3.11%.

On to `Cc1ccc(-n2nnnc2SCc2ncc(-c3ccccc3)o2)cc1`, for which the “activity change, negative = inhibition” value is 40.5%.
